Screens deposited in PubChem BioAssay by Johns Hopkins Ion Channel Center.
KCNQ2 block: rat KCNQ2 potassium channel inhibitors, primary screen, cell-based, CHO-K1, FluxOR thallium flux, B-score; B-score at 10 µM; 1.1% of 310,000 active; 20 min; active compounds read low; Potassium voltage-gated channel subfamily KQT member 2 (Rattus norvegicus), O88943; AID 2156, 2009;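 active = fluorescence ratio B-score at most minus 3 library SDs, with starting brightness B-score within 2 library SDs, cut at about -5.5 in these data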
Target sequence (O88943 whole entry, looked up): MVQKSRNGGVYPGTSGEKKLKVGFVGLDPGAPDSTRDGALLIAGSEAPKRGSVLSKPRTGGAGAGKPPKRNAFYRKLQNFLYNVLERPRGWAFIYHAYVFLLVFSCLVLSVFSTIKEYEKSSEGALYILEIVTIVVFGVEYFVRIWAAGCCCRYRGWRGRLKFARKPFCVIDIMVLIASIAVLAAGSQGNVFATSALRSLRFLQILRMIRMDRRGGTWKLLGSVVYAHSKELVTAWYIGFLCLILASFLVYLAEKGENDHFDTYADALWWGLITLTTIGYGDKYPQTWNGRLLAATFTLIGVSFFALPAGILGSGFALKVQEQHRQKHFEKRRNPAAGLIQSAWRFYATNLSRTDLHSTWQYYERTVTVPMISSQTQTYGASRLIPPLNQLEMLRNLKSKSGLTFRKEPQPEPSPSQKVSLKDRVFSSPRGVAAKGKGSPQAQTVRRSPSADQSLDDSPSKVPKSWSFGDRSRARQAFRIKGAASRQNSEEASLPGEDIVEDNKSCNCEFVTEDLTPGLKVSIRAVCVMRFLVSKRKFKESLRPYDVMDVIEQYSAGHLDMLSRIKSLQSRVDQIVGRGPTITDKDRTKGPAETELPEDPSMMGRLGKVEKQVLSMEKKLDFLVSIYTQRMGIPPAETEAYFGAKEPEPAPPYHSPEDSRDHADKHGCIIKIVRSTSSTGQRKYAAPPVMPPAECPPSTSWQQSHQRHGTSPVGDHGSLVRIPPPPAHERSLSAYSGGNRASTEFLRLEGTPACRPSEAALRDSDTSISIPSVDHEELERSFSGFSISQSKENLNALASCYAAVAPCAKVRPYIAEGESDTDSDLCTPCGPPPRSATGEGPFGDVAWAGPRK
KCNQ2 enhance: potentiators of rat KCNQ2 potassium channel; B-score at 10 µM; AID 2239, 2010; Potassium voltage-gated channel subfamily KQT member 2 (Rattus norvegicus), O88943; 0.54% of 310,000 active; CHO-K1 KCNQ2, FluxOR thallium flux fluorescence; active compounds read high;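 active = fluorescence ratio B-score at least 3 SD of library B-scores, with initial fluorescence B-score within 3 of them, cut at about 5.3 in these data; same plate scores as AID 2156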;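 note: B-score of peak minus minimum over baseline fluorescence ratio after K+ and Tl+ stimulus; positive B-score means potentiation of KCNQ2 with more thallium influx and brighter signal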
Kir21 conf inh: mouse Kir2.1 channel blockers, retest, confirmation, cell-based, FluxOR thallium flux, duplicate; Tl flux remaining, % of negative control (active compounds read low), % at 10 µM; Kir2.1-expressing cells, FluxOR thallium flux fluorescence; active compounds read low; shares compounds with KCNQ2 enhance; 41% of 2,300 active; AID 2032, 2009;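 active = Primary-screen hit whose thallium flux fell at least 3 control SD below untreated wells in both duplicates, with normal baseline fluorescence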
HEK293 Tl flux: parental HEK293 activity in Kir2.1 inhibitor counter-screen. shares compounds with KCNQ2 enhance. parental HEK293 cells, FluxOR thallium flux fluorescence; 0% = unstimulated blank wells. FluxOR signal as % of negative control (100 = no effect), % at 10 µM. 19% of 2,300 active. AID 2105;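 active = dye signal at least 3 control SD above or below untreated wells in both duplicates, raw fluorescence within 3, either direction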;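 note: percent is based on the flux ratio of peak minus minimum fluorescence over baseline F0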
CHO-K1 Tl ctr: nonspecific thallium flux increase in parental CHO-K1, confirmation, counter-screen for KCNQ2 potentiator project, cell-based, FluxOR thallium flux, duplicate | activity increase over 3SD of controls, % at 10 µM | shares compounds with KCNQ2 enhance | parental CHO-K1 cells, FluxOR thallium flux fluorescence; zero = vehicle mean+3SD, 100% = vehicle-minus-blank window | AID 2282, 2010 | 43% of 1,200 active;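 active = signal rise of at least 3 SD above the untreated control mean, in both duplicate wells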;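 note: counter screen of KCNQ2 potentiator hits so any rise reflects channel-independent effects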
KCNQ1 sel pot: human KCNQ1 channel potentiation off-target, confirmation, selectivity assay for KCNQ2 potentiator project, cell-based, CHO, FluxOR thallium flux. shares compounds with KCNQ2 enhance. CHO KCNQ1 stable, FluxOR thallium flux fluorescence; beyond 3SD, as % of vehicle-control signal. activation over 3SD threshold, % at 10 µM. 28% of 1,200 active. AID 2283, 2010;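 active = fluorescence ratio rise of at least 3 SD of vehicle wells above their mean, in both replicate wells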
KCNQ2 pot confirm: rat KCNQ2 channel potentiators, confirmation, cell-based, CHO, FluxOR thallium flux, duplicate | shares compounds with KCNQ2 enhance | CHO-KCNQ2 cells, FluxOR thallium flux fluorescence | potentiation, less the hit threshold, % at 10 µM | AID 2287, 2010 | 68% of 1,200 active;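 active = fluorescence ratio rising 3 SD or more over the vehicle control mean in both replicates, plus primary screen hit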;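 note: peak minus minimum thallium fluorescence divided by baseline after K/Tl stimulus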
Kir2-1 sel: mouse Kir2.1 channel activation off-target, confirmation, selectivity assay for KCNQ2 potentiator project, cell-based, HEK293, FluxOR thallium flux. shares compounds with KCNQ2 enhance. HEK293 Kir2.1, FluxOR thallium flux fluorescence. activity over 3SD threshold, % at 10 µM. 2% of 1,200 active. AID 2345, 2010;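 active = fluorescence ratio rise of at least 3 SD above the vehicle-control mean, seen in both replicates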
KCNQ2 W236L pot: potentiators of retigabine-insensitive KCNQ2 W236L, mechanism study for KCNQ2 potentiator project, cell-based, rat KCNQ2 W236L, CHO, automated patch clamp; 10% of 940 active; current increase over 3SD of negative controls (%), active compounds read high, % at 25 µM; automated patch clamp current; shares compounds with KCNQ2 enhance;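 active = current increase at least 3 SD of the untreated controls above them in both duplicate recordings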
Of the large screens only hits and unclear results are named; the others gave an inactive call (follow-up assays come after a bar, where shown). In the library only some 1.6% were active in any assay of this set; here they are far more common.

CN(C)CCc1cc2c(c3c1ccc1ccccc13)OCO2	none (no result: KCNQ2 enhance) | Kir21 conf inh 16% | HEK293 Tl flux inactive
Cc1c(N2C(=O)/C(=C\c3ccccc3O)SC2=S)c(=O)n(-c2ccccc2)n1C	KCNQ2 enhance 18 | Kir21 conf inh inactive | HEK293 Tl flux 343% | CHO-K1 Tl ctr 114 | KCNQ1 sel pot inactive | KCNQ2 pot confirm 40 | Kir2-1 sel inactive | KCNQ2 W236L pot inactive
COc1ccc(NC(=O)CCCc2ccccc2)c(OC)c1	KCNQ2 enhance 5.51 | Kir21 conf inh inactive | HEK293 Tl flux inactive | CHO-K1 Tl ctr 92.7 | KCNQ1 sel pot inactive | KCNQ2 pot confirm 8.7 | Kir2-1 sel inactive | KCNQ2 W236L pot inactive
Cc1ccc(C(=O)C(C)OC(=O)Cc2c[nH]c3ccccc23)cc1 (stereo not given)	none (no result: KCNQ2 enhance)
COc1ccc(Br)cc1/C=N/Nc1cccc(C(=O)O)c1	none
CCOC(=O)c1csc(N/N=C2\CCc3ccccc32)n1	none
COc1cccc(OC)c1C(=O)Nc1ccc(N2CCCC2)cc1	none | Kir21 conf inh inactive | HEK293 Tl flux inactive
Nc1cc(-c2ccc(Br)cc2)nn1S(=O)(=O)c1cccc2nsnc12	KCNQ2 enhance 6.9 | Kir21 conf inh inactive | HEK293 Tl flux inactive | CHO-K1 Tl ctr 20 | KCNQ1 sel pot inactive | KCNQ2 pot confirm inactive | Kir2-1 sel inactive
COC(=O)C1=C(C)N(Cc2ccccc2)C(=NCc2ccc(OC)cc2)N[C@H]1c1cccc(F)c1	none (no result: KCNQ2 enhance) | Kir21 conf inh 26.0% | HEK293 Tl flux inactive
CCOC(=O)CC(NC(=O)c1cc2cccc(OC)c2oc1=O)c1ccc(OC)cc1 (stereo not given)	none (no result: KCNQ2 enhance)
O=C(NC(=S)Nc1ccccc1N1CCCC1)c1ccco1	KCNQ2 enhance 7.5 | Kir21 conf inh inactive | HEK293 Tl flux 182% | CHO-K1 Tl ctr 69 | KCNQ1 sel pot inactive | KCNQ2 pot confirm inactive | Kir2-1 sel inactive | KCNQ2 W236L pot inactive
CCC(Sc1nc2ncccc2[nH]1)C(=O)N1CCOCC1 (stereo not given)	none
CCCOc1ccc(C(=O)N/N=C/c2c[nH]c3ccc(Br)cc23)cc1	none
COc1cccc(-c2cc(C(=O)N3CCN(c4ncccn4)CC3)c3ccccc3n2)c1	none (no result: KCNQ2 enhance)
N#Cc1nc(COc2cccc(Cl)c2)oc1N1CCCC1	none (no result: KCNQ2 enhance)
CCOC(=O)CC1C(=O)NCCN1c1nc2ccc(C)cn2c(=O)c1/C=C1\SC(=S)N(CC(C)C)C1=O (stereo not given)	none (no result: KCNQ2 enhance)
Cc1ccc(-c2nc(CS(=O)CC(=O)NCCCN3CCN(Cc4ccccc4)CC3)c(C)o2)cc1 (stereo not given)	none
O[C@@H](CNC[C@H](O)c1ccccc1)c1ccccc1	none (no result: KCNQ2 enhance)
CCOc1cc(CNC2CCCC2)ccc1OCc1ccccc1Cl	none (no result: KCNQ2 enhance)
CC(C)COc1ccc(-c2nnc(-c3ccco3)o2)cc1	none
Cc1cccc(NC(=O)CSc2ncnc3sc(C)c(C)c23)n1	none
COC(=O)c1cn(C(=O)c2ccccc2)c2ccccc12	none (no result: KCNQ2 enhance)
Cc1c(CCOC(=O)c2ccccc2)sc[n+]1CC(=O)c1ccc(Br)cc1	none (no result: KCNQ2 enhance)
CC(=O)Nc1cccc(NC(=O)c2cc(-c3cccnc3)nc3ccc(Br)cc23)c1	none (no result: KCNQ2 enhance)
Cc1cc(Nc2ccc3c(c2)OCCO3)c2cc(Cl)ccc2n1	none (no result: KCNQ2 enhance)
COc1ccc(OCCOCCOc2ccc(C)cc2[N+](=O)[O-])cc1	none (no result: KCNQ2 enhance)
